Nuclei count, normalised and p53-positive nuclei, normalised data for eight molecules are collected here from PubChem BioAssay AID1508601 (ICCB-Longwood Screening Facility, Harvard Medical School, 2020).

Hit rate of the full screen: of about 5,700 compounds, about 85 (1%) were called active. The sample holds actives, similar compounds and a random draw of the others, so the mix is not that of the screen. No stated cut-off is given here; in the data, active means p53-positive nuclei above about 36% (passing the limit was not always enough); inactive means the rest.

Assay [1] is described as follows: p53 stabilisation in HPV-positive human cells, imaging, p53-positive nuclei imaging, 24 h, 48 h (AID 1508601). The conditions noted are these: 24/48 h.
Assay [2] deals with Cellular tumor antigen p53 (Homo sapiens) (UniProt P04637). The assay is described as above. The conditions noted are these: 24/48 h, stronger effect = higher value.
Chain of Cellular tumor antigen p53 (Homo sapiens) (P04637 whole entry, looked up): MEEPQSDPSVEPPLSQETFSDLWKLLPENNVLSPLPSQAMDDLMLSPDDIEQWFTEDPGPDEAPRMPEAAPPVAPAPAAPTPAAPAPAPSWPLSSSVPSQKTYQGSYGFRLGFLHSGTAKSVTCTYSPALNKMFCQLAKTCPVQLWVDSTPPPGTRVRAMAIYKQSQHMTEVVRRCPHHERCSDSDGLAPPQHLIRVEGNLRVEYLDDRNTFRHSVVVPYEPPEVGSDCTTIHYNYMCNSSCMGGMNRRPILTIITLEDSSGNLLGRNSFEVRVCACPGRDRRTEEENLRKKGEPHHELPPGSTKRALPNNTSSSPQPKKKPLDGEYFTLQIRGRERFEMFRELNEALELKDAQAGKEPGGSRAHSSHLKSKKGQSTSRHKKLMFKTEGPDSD
The mark [3] stands for this setting: measured here: cell number at 24 h, concentration not given here.
[4] abbreviates: measured here: cell number at 48 h, concentration not given here.
Setting [5] is: measured here: p53 positive nuclei at 24 h, concentration not given here.
[6] abbreviates: measured here: cell number at 24 h, Library stock concentration: 10 mM.
Setting [7] is: measured here: cell number at 48 h, Library stock concentration: 10 mM.
[8] abbreviates: Library stock concentration: 10 mM.
Setting [9] is: measured here: p53 positive nuclei at 24 h, Library stock concentration: 10 mM.
The mark [10] stands for this setting: measured here: cell number at 24 h, Library stock concentration: 80 uM.
Where [11] appears, read: measured here: cell number at 24 h, Library stock concentration: 400 uM.
The mark [12] stands for this setting: measured here: cell number at 24 h, Library stock concentration: 2 mM.
[13] abbreviates: measured here: cell number at 48 h, Library stock concentration: 80 uM.
Setting [14] is: measured here: cell number at 48 h, Library stock concentration: 400 uM.
The mark [15] stands for this setting: measured here: cell number at 48 h, Library stock concentration: 2 mM.
The mark [16] stands for this setting: Library stock concentration: 80 uM.
[17] abbreviates: Library stock concentration: 400 uM.
Where [18] appears, read: Library stock concentration: 2 mM.
Setting [19] is: measured here: p53 positive nuclei at 24 h, Library stock concentration: 80 uM.
The mark [20] stands for this setting: measured here: p53 positive nuclei at 24 h, Library stock concentration: 400 uM.
Setting [21] is: measured here: p53 positive nuclei at 24 h, Library stock concentration: 2 mM.

Turning to `CC[C@@]1(O)C[C@H](O[C@H]2C[C@H](N(C)C)[C@H](O)[C@H](C)O2)c2c(cc3c(c2O)C(=O)c2c(O)cccc2C3=O)[C@H]1C(=O)OC`, the nuclei count, normalised in assay [1] (setting [3]) was found to be 50.2%; in assay [1] (setting [4]), 38.4%. Also, the p53-positive nuclei, normalised in assay [2] (concentration not given here) was 27.4% (inactive); in assay [2] (setting [5]) it was 16.3%.
Consider `CC[C@@]1(O)C[C@H](O[C@H]2C[C@H](N(C)C)[C@H](O)[C@H](C)O2)c2c(cc3c(c2O)C(=O)c2c(O)ccc(O)c2C3=O)[C@H]1C(=O)OC`, for which the nuclei count, normalised worked out at 29.9% in assay [1] (setting [3]) and 15.5% in assay [1] (setting [4]). Also, the results for the p53-positive nuclei, normalised in assay [2] (concentration not given here) and in assay [2] (setting [5]) were 92.8% (active) and 88.5%, respectively.
On the same counts, the results for `CC[C@@]1(O)C[C@H](O)c2c(cc3c(c2O)C(=O)c2c(O)ccc(O)c2C3=O)[C@H]1C(=O)OC` are 83.7%, 84%, 23.5% (inactive) and 4.09%.
In the same order, the values of `CCCCC/C=C\C/C=C\C/C=C\C/C=C\CCCC(=O)Nc1cccc([N+](=O)[O-])c1` are 108%, 112%, -0.154% (inactive) and -0.0854%.
On the same counts, the results for `CN1CCC(N(C)CCC2CCOCC2)CC1` are 102%, 105%, -0.0157% (inactive) and -0.151%.
Regarding `CN1C(=O)[C@@]23C[C@]4([C@]56C[C@@]78SS[C@@](CO)(C(=O)N7[C@@H]5Nc5ccccc56)N(C)C8=O)c5ccccc5N[C@H]4N2C(=O)[C@]1(CO)SS3`, the nuclei count, normalised was determined as 119% in assay [1] (measured here: cell number at 24 h, Library stock concentration: 500 nM); 109% in assay [1] (measured here: cell number at 24 h, Library stock concentration: 1.5 uM); 104% in assay [1] (measured here: cell number at 24 h, Library stock concentration: 4.6 uM); 98.9% in assay [1] (measured here: cell number at 24 h, Library stock concentration: 13.7 uM); 67.2% in assay [1] (measured here: cell number at 24 h, Library stock concentration: 41 uM); 42.7% in assay [1] (measured here: cell number at 24 h, Library stock concentration: 123 uM). In addition, the nuclei count, normalised came to 46.4% in assay [1] (measured here: cell number at 24 h, Library stock concentration: 370 uM); 36.8% in assay [1] (measured here: cell number at 24 h, Library stock concentration: 1.111 mM); 34.9% in assay [1] (measured here: cell number at 24 h, Library stock concentration: 3.333 mM); 41.7% in assay [1] (setting [6]); 117% in assay [1] (measured here: cell number at 48 h, Library stock concentration: 500 nM); 107% in assay [1] (measured here: cell number at 48 h, Library stock concentration: 1.5 uM). Further, the nuclei count, normalised was 101% in assay [1] (measured here: cell number at 48 h, Library stock concentration: 4.6 uM); 85.5% in assay [1] (measured here: cell number at 48 h, Library stock concentration: 13.7 uM); 44.9% in assay [1] (measured here: cell number at 48 h, Library stock concentration: 41 uM); 30.9% in assay [1] (measured here: cell number at 48 h, Library stock concentration: 123 uM); 32.7% in assay [1] (measured here: cell number at 48 h, Library stock concentration: 370 uM); 24.5% in assay [1] (measured here: cell number at 48 h, Library stock concentration: 1.111 mM). Also, the nuclei count, normalised in assay [1] (measured here: cell number at 48 h, Library stock concentration: 3.333 mM) is 23.4%; in assay [1] (setting [7]), 27.3%. Moreover, the p53-positive nuclei, normalised in assay [2] (Library stock concentration: 500 nM) is 0.0843% (inactive); in assay [2] (Library stock concentration: 1.5 uM), 0.192% (inactive); in assay [2] (Library stock concentration: 4.6 uM), 0.185% (inactive); in assay [2] (Library stock concentration: 13.7 uM) it was 1.67% (inactive); in assay [2] (Library stock concentration: 41 uM), 83.6% (active); in assay [2] (Library stock concentration: 123 uM), 95.7% (active). Besides, the p53-positive nuclei, normalised is 94.5% (active) in assay [2] (Library stock concentration: 370 uM); 72.8% (active) in assay [2] (Library stock concentration: 1.111 mM); 12.8% (inactive) in assay [2] (Library stock concentration: 3.333 mM); 7.98% (inactive) in assay [2] (setting [8]); -0.114% in assay [2] (measured here: p53 positive nuclei at 24 h, Library stock concentration: 500 nM); -0.173% in assay [2] (measured here: p53 positive nuclei at 24 h, Library stock concentration: 1.5 uM). In addition, the p53-positive nuclei, normalised in assay [2] (measured here: p53 positive nuclei at 24 h, Library stock concentration: 4.6 uM) was determined as 0.0127%; in assay [2] (measured here: p53 positive nuclei at 24 h, Library stock concentration: 13.7 uM) it was 13.4%; in assay [2] (measured here: p53 positive nuclei at 24 h, Library stock concentration: 41 uM) it was 101%; in assay [2] (measured here: p53 positive nuclei at 24 h, Library stock concentration: 123 uM), 116%; in assay [2] (measured here: p53 positive nuclei at 24 h, Library stock concentration: 370 uM), 117%; in assay [2] (measured here: p53 positive nuclei at 24 h, Library stock concentration: 1.111 mM), 105%. Besides, the p53-positive nuclei, normalised came out at 30.1% in assay [2] (measured here: p53 positive nuclei at 24 h, Library stock concentration: 3.333 mM) and 12.6% in assay [2] (setting [9]).
As to `NCCc1ccccc1Br`, the nuclei count, normalised stood at 86.4% in assay [1] (setting [10]); 90.6% in assay [1] (setting [11]); 89.9% in assay [1] (setting [12]); 98.5% in assay [1] (setting [6]); 92.2% in assay [1] (setting [13]); 90.8% in assay [1] (setting [14]). The values for the nuclei count, normalised in assay [1] (setting [15]) and in assay [1] (setting [7]) were 95% and 98.1%, respectively. The p53-positive nuclei, normalised in assay [2] (setting [16]) is 0.0704% (inactive); in assay [2] (setting [17]), 0.0834% (inactive); in assay [2] (setting [18]), 0.0298% (inactive); in assay [2] (setting [8]), 0.0211% (inactive); in assay [2] (setting [19]) it was 0.101%; in assay [2] (setting [20]) it was 0.248%. Moreover, the p53-positive nuclei, normalised was -0.0657% in assay [2] (setting [21]) and -0.0492% in assay [2] (setting [9]).
On to `CN1CCC(C(=O)c2cccc(NC(=O)c3c(F)cc(F)cc3F)n2)CC1`, for which the nuclei count, normalised in assay [1] (setting [10]) worked out at 126%; in assay [1] (setting [11]), 115%; in assay [1] (setting [12]), 121%; in assay [1] (setting [6]), 116%; in assay [1] (setting [13]), 118%; in assay [1] (setting [14]), 108%. Besides, the nuclei count, normalised in assay [1] (setting [15]) was determined as 108%; in assay [1] (setting [7]), 105%. The p53-positive nuclei, normalised was -0.0182% (inactive) in assay [2] (setting [16]); -0.00116% (inactive) in assay [2] (setting [17]); -0.0434% (inactive) in assay [2] (setting [18]); -0.0859% (inactive) in assay [2] (setting [8]); -0.0846% in assay [2] (setting [19]); 0.109% in assay [2] (setting [20]). Also, the p53-positive nuclei, normalised in assay [2] (setting [21]) is 0.0583%; in assay [2] (setting [9]) it was -0.136%.
